How the values were obtained:
Assay in all cases: DAPPL (digital affinity profiling via proximity ligation, sequencing); 10 mM Tris-HCl pH 7.5, 50 mM NaCl, 1 mM DTT, 4% glycerol, room temperature, 30 min; GST-TFs on glutathione beads, 16-mer random dsDNA library, 0.1% formaldehyde crosslink after washing; high values mean tight binding
[1] = target: T1, FEV (Homo sapiens, UniProt Q99581 1-238); details: protein: recombinant; tags: N-terminal GST; dsDNA, one strand shown
T1 sequence: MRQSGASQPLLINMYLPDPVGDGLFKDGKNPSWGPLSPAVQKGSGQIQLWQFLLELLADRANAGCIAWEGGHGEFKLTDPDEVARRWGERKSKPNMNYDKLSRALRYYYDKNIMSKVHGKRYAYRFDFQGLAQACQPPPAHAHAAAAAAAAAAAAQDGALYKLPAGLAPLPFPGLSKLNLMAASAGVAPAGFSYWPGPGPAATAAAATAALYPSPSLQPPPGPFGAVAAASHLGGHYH
Method in brief: (§1)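 Human transcription factors fused to GST were expressed in yeast, captured on glutathione beads, given DNA barcodes and pooled with a GST-only negative control. Pools were incubated with 200 nmole of a 16-mer random double-stranded DNA library in Tris/NaCl/DTT/glycerol buffer at room temperature for 30 min. They were then washed, crosslinked with 0.1% formaldehyde, proximity-ligated (BsaI/T4 ligase, 1 h, 37 °C), PCR-amplified and sequenced on an Illumina NextSeq500. Binding signal is each 6-mer's read frequency for a factor divided by its frequency for the GST control.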

[2] = target: ETV5 (Homo sapiens, UniProt P41161 1-510); details: protein: recombinant; tags: N-terminal GST; dsDNA, one strand shown
Chain of ETV5 (P41161 whole entry): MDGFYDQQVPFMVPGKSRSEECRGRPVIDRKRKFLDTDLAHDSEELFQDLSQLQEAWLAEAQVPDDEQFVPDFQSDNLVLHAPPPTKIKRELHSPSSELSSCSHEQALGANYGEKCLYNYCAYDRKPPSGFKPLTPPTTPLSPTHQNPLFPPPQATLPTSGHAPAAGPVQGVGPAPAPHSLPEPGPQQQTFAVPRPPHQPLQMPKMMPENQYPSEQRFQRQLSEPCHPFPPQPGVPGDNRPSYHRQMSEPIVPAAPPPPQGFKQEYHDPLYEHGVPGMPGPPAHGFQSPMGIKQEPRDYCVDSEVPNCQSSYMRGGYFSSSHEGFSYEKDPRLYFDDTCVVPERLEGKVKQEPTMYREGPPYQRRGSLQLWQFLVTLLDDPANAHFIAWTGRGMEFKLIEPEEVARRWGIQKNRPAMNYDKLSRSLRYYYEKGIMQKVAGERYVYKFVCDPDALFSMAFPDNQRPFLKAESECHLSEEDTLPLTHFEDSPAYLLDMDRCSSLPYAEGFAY
Method in brief: as §1

[3] = target: HSF1 (Homo sapiens, UniProt Q00613 1-529); details: protein: recombinant; tags: N-terminal GST; chain copies: 3; dsDNA, one strand shown
Chain of HSF1 (Q00613 whole entry): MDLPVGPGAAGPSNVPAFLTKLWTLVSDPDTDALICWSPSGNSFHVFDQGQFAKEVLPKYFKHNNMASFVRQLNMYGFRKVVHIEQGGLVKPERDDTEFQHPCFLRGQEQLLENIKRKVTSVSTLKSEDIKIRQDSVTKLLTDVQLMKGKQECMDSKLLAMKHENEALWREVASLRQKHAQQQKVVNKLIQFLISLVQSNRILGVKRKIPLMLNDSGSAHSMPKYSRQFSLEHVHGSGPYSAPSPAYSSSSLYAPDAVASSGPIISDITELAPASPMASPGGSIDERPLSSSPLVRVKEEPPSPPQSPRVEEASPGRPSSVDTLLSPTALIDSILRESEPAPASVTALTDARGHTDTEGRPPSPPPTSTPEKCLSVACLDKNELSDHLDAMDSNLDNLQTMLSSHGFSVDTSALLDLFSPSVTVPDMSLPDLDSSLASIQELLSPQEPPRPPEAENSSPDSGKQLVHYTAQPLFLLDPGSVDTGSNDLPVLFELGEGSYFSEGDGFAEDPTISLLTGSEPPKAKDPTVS
Method in brief: as §1

[4] = target: T2, SPIC (Homo sapiens, UniProt Q8N5J4 1-248); details: protein: recombinant; tags: N-terminal GST; dsDNA, one strand shown
T2 sequence: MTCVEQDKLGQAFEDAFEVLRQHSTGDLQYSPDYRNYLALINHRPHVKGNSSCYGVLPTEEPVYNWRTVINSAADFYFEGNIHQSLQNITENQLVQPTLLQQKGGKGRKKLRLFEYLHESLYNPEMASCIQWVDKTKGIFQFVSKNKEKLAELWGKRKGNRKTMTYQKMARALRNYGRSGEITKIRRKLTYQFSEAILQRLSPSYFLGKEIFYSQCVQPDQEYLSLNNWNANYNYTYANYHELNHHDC
Method in brief: as §1

[5] = target: ELF4 (Homo sapiens, UniProt Q99607 1-663); details: protein: recombinant; tags: N-terminal GST; dsDNA, one strand shown
Chain of ELF4 (Q99607 whole entry): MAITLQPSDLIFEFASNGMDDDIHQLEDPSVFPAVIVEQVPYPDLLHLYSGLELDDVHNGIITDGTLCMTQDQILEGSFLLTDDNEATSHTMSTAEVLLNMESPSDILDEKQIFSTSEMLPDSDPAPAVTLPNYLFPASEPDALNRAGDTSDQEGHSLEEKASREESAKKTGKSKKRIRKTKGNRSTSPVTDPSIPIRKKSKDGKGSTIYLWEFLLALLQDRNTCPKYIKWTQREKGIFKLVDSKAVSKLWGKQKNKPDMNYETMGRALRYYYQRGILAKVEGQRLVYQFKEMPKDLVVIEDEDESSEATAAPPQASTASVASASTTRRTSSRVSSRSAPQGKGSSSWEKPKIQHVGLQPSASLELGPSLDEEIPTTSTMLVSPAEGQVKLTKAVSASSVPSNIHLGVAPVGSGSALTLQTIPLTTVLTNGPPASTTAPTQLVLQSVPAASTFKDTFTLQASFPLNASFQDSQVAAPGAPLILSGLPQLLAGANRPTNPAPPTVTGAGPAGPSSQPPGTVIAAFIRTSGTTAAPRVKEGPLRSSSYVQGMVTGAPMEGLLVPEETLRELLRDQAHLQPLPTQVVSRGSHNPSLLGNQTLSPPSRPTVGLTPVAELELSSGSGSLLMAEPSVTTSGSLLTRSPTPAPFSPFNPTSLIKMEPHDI
Method in brief: as §1

[6] = target: T3, ELK4 (Homo sapiens, UniProt P28324-2 1-405); details: protein: recombinant; tags: N-terminal GST; dsDNA, one strand shown
T3 sequence: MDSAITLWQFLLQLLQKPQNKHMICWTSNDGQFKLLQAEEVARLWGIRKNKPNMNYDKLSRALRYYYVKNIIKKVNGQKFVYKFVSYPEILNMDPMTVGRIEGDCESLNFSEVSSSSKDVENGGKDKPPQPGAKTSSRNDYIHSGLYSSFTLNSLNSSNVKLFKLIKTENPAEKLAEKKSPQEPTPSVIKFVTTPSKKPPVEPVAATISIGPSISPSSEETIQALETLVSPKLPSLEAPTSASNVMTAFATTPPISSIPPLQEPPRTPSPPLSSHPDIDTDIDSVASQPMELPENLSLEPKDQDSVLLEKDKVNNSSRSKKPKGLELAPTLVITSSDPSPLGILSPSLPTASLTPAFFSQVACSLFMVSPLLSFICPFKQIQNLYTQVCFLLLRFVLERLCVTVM
Method in brief: as §1

[7] = target: T4, ETV2 (Homo sapiens, UniProt O00321 1-342); details: protein: recombinant; tags: N-terminal GST; dsDNA, one strand shown
T4 sequence: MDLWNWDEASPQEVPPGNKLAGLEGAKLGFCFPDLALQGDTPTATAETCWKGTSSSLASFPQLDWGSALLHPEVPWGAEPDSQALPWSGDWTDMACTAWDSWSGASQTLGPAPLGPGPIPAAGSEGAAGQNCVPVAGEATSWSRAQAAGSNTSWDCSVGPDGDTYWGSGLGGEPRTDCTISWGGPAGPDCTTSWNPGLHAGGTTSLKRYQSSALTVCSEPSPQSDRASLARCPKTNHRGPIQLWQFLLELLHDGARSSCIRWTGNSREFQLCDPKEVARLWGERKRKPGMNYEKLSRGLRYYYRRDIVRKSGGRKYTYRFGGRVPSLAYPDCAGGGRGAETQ
Method in brief: as §1

[8] = target: T5, ELF3 (Homo sapiens, UniProt P78545 1-371); details: protein: recombinant; tags: N-terminal GST; dsDNA, one strand shown
T5 sequence: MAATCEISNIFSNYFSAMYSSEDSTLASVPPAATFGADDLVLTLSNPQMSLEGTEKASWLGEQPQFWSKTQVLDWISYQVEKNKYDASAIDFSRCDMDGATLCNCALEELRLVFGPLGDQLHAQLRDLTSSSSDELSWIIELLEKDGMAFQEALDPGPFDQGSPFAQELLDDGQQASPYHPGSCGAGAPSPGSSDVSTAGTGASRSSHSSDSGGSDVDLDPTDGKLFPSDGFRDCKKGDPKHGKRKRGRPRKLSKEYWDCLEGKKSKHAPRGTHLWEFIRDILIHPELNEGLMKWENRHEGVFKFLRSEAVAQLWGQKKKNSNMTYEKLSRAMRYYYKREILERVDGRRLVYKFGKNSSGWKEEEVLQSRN
Method in brief: as §1

[9] = target: CRX (Homo sapiens, UniProt O43186 1-299); details: protein: recombinant; tags: N-terminal GST; dsDNA, one strand shown
Chain of CRX (O43186 whole entry): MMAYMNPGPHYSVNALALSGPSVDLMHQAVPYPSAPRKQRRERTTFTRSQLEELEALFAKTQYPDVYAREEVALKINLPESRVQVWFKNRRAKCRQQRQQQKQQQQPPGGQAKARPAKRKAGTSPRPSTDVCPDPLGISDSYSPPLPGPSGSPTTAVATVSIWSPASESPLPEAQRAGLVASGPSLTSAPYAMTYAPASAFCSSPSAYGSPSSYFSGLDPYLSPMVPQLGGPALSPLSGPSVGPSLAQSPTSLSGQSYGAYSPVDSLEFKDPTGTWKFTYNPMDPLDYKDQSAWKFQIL
Method in brief: as §1

[10] = target: ETV1 (Homo sapiens, UniProt P50549 1-477); details: protein: recombinant; tags: N-terminal GST; dsDNA, one strand shown
Chain of ETV1 (P50549 whole entry): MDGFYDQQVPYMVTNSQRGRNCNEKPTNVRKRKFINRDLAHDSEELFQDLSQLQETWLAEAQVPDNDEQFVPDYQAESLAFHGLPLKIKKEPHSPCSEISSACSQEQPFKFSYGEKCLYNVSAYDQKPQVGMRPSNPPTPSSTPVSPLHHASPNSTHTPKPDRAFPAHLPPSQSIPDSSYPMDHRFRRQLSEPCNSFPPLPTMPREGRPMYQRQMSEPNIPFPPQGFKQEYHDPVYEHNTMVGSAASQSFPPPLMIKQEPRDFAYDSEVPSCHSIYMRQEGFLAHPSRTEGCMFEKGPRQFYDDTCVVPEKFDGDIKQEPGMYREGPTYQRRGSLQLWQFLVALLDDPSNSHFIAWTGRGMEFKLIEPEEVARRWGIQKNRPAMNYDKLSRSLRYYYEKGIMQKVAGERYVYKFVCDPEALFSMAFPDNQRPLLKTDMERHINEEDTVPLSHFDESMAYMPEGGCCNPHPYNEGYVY
Method in brief: as §1

**Q.** How did the binding signal [1] turn out when TCCGGC was run?
**A.** Its binding signal is 3.33 fold enrichment (6-mer frequency, TF over GST control).

**Q.** And the binding signal [2]?
**A.** Its binding signal is 2.4 fold enrichment (6-mer frequency, TF over GST control).

**Q.** What about the binding signal [3] of the same sequence?
**A.** The binding signal was 1.17 fold enrichment (6-mer frequency, TF over GST control).

**Q.** What about the binding signal [4] of the same sequence?
**A.** The binding signal was 2.2 fold enrichment (6-mer frequency, TF over GST control).

**Q.** And the binding signal [5]?
**A.** Its binding signal is 1.95 fold enrichment (6-mer frequency, TF over GST control).

**Q.** What about the binding signal [6] of the same sequence?
**A.** The binding signal was 2.03 fold enrichment (6-mer frequency, TF over GST control).

**Q.** And the binding signal [7]?
**A.** The binding signal was 2.4 fold enrichment (6-mer frequency, TF over GST control).

**Q.** What about the binding signal [8] of the same sequence?
**A.** Its binding signal is 1.97 fold enrichment (6-mer frequency, TF over GST control).

**Q.** And the binding signal [9]?
**A.** Its binding signal is 1.1 fold enrichment (6-mer frequency, TF over GST control).

**Q.** What about the binding signal [10] of the same sequence?
**A.** Its binding signal is 2.31 fold enrichment (6-mer frequency, TF over GST control).

Reference: publication PMC7862700, “An all-to-all approach to the identification of sequence-specific readers for epigenetic DNA modifications on cytosine”
